Test results as given in PubChem BioAssay (Tox21).
Results filed as inconclusive are left out. Entries that show only a call come without a potency. The source made the active and inactive calls. The call rests on the fitted dose curve; in most records, active means well fitted cell-killing curve with a large enough effect in the repeat runs; inconclusive means weak or mixed curves; inactive means no such curve, though single readings can be large or run the other way.

assay: qHTS assay to identify small molecule agonists of the peroxisome proliferator-activated receptor delta (PPARd) signaling pathway - cell viability counter screen (AID 743211); settings: PPARd-bla HEK293H viability, CellTiter-Glo luminescence, 17 h; series mostly up to 62.6 µM; further: nearly all actives have a fitted effect of over 55% in size
In short: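 Counter screen for cytotoxicity run in parallel with the PPARd reporter screen. Beta-lactamase reporter HEK293H cells exposed to compounds 17 h; ATP-based CellTiter-Glo luminescence quantified viability.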

SMILES	Potency
CCCCCC1CCC(=O)O1 (stereo not given)	inactive
CC/C=C\CCO	inactive
Nc1ncnc2c1ncn2[C@@H]1O[C@H](CO)[C@@H](O)[C@H]1O	inactive
O=C(OCCN1CCOCC1)c1cccnc1Nc1cccc(C(F)(F)F)c1	inactive
OCCc1ccncc1	inactive
O=C(O)COCC(=O)O	inactive
CCn1nc(Cc2ccccc2)cc1C1CCN(C[C@H]2C[C@H](N(C)[C@@H](C(=O)O)C(C)C)C[C@@H]2c2cccc(F)c2)CC1	inactive
Cc1c(Cl)cccc1Nc1ccccc1C(=O)O	inactive
CCCCOC(=O)CC#N	inactive
O=C(Nc1ccc2c(c1)Cc1ccccc1-2)C(F)(F)F	inactive
CCOC(=O)CC(O)(CC(=O)OCC)C(=O)OCC	inactive
Clc1nc2ccccc2nc1Cl	inactive
COC(=O)C(C)(C)C	inactive
CCCCCCCCCC(C)C=O (stereo not given)	inactive
CC(=O)S[C@H](C(=O)N[C@H]1Cc2ccccc2[C@H]2CCC[C@@H](C(=O)O)N2C1=O)C(C)C	inactive
CC(C)CCCCCOC(=O)CS	inactive
NC(=O)c1ccccc1	inactive
COC(=O)Cc1cccc2ccccc12	inactive
OCCOc1cccc(OCCO)c1	inactive
Nc1ccccc1Nc1ccccc1	inactive
CC(CC(C#N)(c1ccccc1)C(C)C)N(C)C (stereo not given)	inactive
NC(=O)c1ccccc1C(N)=O	inactive
CC(=O)OCC(=O)[C@@]1(O)CC[C@H]2[C@@H]3CCC4=CC(=O)C=C[C@]4(C)[C@@]3(F)[C@@H](O)C[C@@]21C	inactive
CC(=O)Nc1cccc(N)c1	inactive
C=CCCC	inactive
